Shown are actives, neighbours in structure and some others; about 3.4% of the full set was active somewhere.
p47phox inh: inhibitors of human p47phox binding | P14598 | AID 1274 | p47phox/p22phox peptide binding, fluorescence polarization, 2 h | inhibition, % at 24.7 µM | 220,000 compounds, 0.53% hits;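 active = inhibition above about 30%, limit read from the data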;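 also: 0% = p47phox with labelled peptide and 100% = labelled peptide alone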
Calpain2 inh: inhibitors of pig calpain II; purified calpain II, fluorogenic peptide substrate, 30 min; inhibition, % at 16 µM; 220,000 compounds, 0.37% hits; AID 1236;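 active = inhibition above about 50%, limit read from the data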
Mcl1 Noxa PPI: Mcl-1/Noxa interaction inhibition; TR-FRET Mcl-1/Noxa peptide binding, 2 h; inhibition, % at 21.7 µM; 220,000 compounds, 1.5% hits; AID 1022;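 active = compounds that cut the protein-peptide binding signal by more than 50% relative to plate controls in a single-dose test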;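 also: His-tagged Mcl-1 with rhodamine Noxa BH3 peptide and terbium anti-His antibody; 0% = Mcl-1 plus Noxa peptide wells and 100% = peptide-only wells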
Target sequence (Q07820 whole entry, looked up): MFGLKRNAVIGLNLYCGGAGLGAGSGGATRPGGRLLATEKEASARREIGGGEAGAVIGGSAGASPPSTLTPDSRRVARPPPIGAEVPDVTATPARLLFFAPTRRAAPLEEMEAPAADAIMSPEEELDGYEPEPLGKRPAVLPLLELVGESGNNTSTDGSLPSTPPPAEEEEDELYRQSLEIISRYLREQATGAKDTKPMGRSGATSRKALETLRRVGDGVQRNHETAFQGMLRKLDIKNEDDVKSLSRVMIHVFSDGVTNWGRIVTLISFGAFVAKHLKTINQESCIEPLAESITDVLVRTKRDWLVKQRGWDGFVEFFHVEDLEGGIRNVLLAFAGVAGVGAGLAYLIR
Bim-Mcl-1: human Bim-Mcl-1 interaction inhibition; inhibition, % at 10 µM; 190,000 compounds, 0.1% hits; AID 1009; Bead-based flow cytometry, Bim peptide-Mcl-1 binding; in the data active = inhibition above about 40%;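 also: 0% = no compound tracer wells and 100% = peptide blocker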
14-3-3 Bad inh: disrupts binding of bovine 14-3-3 zeta to phospho-Bad peptide. P63103. TR-FRET 14-3-3zeta/Dy647-pBad peptide displacement, 1 h. inhibition, % at 21.7 µM. 220,000 compounds, 0.71% hits. AID 781;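 active = inhibition above about 70%, limit read from the data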;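 also: 0% = full 14-3-3 plus peptide FRET controls and 100% = background without 14-3-3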
Target sequence (P63103 whole entry, looked up): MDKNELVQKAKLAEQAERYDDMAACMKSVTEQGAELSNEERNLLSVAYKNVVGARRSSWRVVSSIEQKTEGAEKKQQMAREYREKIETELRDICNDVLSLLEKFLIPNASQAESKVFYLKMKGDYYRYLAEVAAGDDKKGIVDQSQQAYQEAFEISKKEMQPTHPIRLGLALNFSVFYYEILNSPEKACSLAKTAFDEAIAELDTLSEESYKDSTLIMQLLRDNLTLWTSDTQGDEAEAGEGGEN
Mcl1-Bid inh: disrupts binding of human Mcl-1 to Bid peptide; Q07820; TR-FRET Mcl-1/Bid-Dy647 peptide binding, 1536-well; inhibition, % at 21.7 µM; 220,000 compounds, 0.97% hits;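 active = compounds that cut the binding signal by more than half at the single screening dose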;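 also: His-tagged Mcl-1 with europium anti-His antibody binding Bid BH3 peptide; 0% = Mcl-1 plus peptide wells and 100% = peptide-only wells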
Starred values were filed as active, the others as inactive; . = no result given; + = active, no number; [ ] = dose if it differs, or a comment.

SMILES	p47phox inh	Calpain2 inh	Mcl1 Noxa PPI	Bim-Mcl-1	14-3-3 Bad inh	Mcl1-Bid inh
COCCCN(C(=O)c1cc2c(s1)CCC2)c1c(N)n(Cc2ccccc2)c(=O)[nH]c1=O	0	-73	53*	0	-14	-18
O=c1c2ccccc2nc(/C=C/c2cccnc2)n1Cc1ccccc1	8	-1	31	2	94*	91*
CCN(CCNC(=O)C1CCCN(Cc2nc(-c3ccc(OC)cc3)oc2C)C1)c1ccccc1 (stereo unspecified)	-2	-16	12	0	86*	-69
Cc1ccc2nc(Cl)c(/C=N/NC(=O)[C@H]3C[C@@H]3c3ccccc3)cc2c1	31*	-86	6	-3	-2	-2
COCCCNCCCOc1ccc(C(C)(C)c2ccccc2)cc1	-1	-2	25	-3	-7	45
CO/N=C/NC(=O)c1ccc([N+](=O)[O-])c(CS(=O)(=O)c2ccc(Cl)cc2)c1	-2	-96	65*	-1	30	-7
O=C(Nc1nc2ccc([N+](=O)[O-])cc2s1)c1ccco1	6	-58	56*	-1	49	17
COc1ccccc1N1CCN(C2CCN(C(=O)c3cc(OC)c(OC)c(OC)c3)CC2)CC1	0	13	20	4	79*	35
CCCCN(C(=O)CSc1nnc(Nc2ccc(C)c(C)c2)s1)c1c(N)n(Cc2ccccc2)c(=O)[nH]c1=O	-80	-471	16	1	-16	-8
Nc1cc2c(cc1[N+](=O)[O-])OCCO2	-6	5	9	-3	-6	-52
Brc1cccc(CN2CCCCCCC2)c1	-5	20	16	3	58	6
C/C(=N\NC(=O)c1ccc2c(c1)OCO2)c1ccc(O)cc1	0	6	6	.	-1	-15
Cc1cc(=O)c2ccc(C(F)(F)F)cc2[nH]1	-7	-26	30	.	57	83*
Cc1ccccc1OCC(=O)N(CC(C)C)c1c(N)n(CC(C)C)c(=O)[nH]c1=O	-3	35	-5	.	0	-10
CC1CCN(C(c2ccc(N(C)C)cc2)c2nnnn2Cc2ccccc2)CC1 (stereo unspecified)	-15	10	8	-6	2	-5
O=C(NCc1ccncc1)c1ccc(Oc2ccccc2)cc1	2	-12	9	1	-8	-10
Cc1cc(/C=C(/C#N)c2nc3ccccc3[nH]2)c(C)n1-c1cc(C(=O)O)cc(C(=O)O)c1	-15	-60	52*	5	-1	-73
C=CCn1c(=NC(=O)c2ccc(S(=O)(=O)N3CCCc4ccccc43)cc2)sc2cc(S(N)(=O)=O)ccc21	-24	-62	54*	-4	-2	-1
CCOC(=O)c1c(NC(=O)CSc2ncnc3ccccc23)sc(C)c1C	17	-11	20	0	17	59*
CN=c1scc(-c2ccccc2F)n1/N=C/c1ccc[nH]1	-3	17	24	-4	-11	-3
O=C1Nc2ccc(S(=O)(=O)N3CCCC3)c3cccc1c23	-1	-496	7	-3	-2	-11
CC(OCC(O)CN(C)Cc1nc2ccccc2c(=O)[nH]1)c1ccc(Cl)cc1 (stereo unspecified)	-1	8	-10	0	-12	-5
COc1cc(OC)nc(NC(=O)CSc2nc3ccccc3o2)n1	4	9	17	4	4	-14
CCN(CC)C(=O)Cn1nnc(-c2ccc(S(C)(=O)=O)cc2)n1	-1	21	40	-1	10	22
CCOc1cc(/C=N/Nc2ccc(C(=O)O)cc2)ccc1OC(=O)c1ccccc1C	-7	82*	56*	.	5	5
SMILES	p47phox inh	Calpain2 inh	Mcl1 Noxa PPI	Bim-Mcl-1	14-3-3 Bad inh	Mcl1-Bid inh
O=C(O)c1sc2cc(C(F)(F)F)cnc2c1-c1cccs1	-8	-92	14	0	-1	-2
CC1=NOC(=O)/C1=C\c1ccc(-c2cc(Cl)ccc2Cl)o1	-5	7	53*	-3	16	41
O=C(/C=C/c1ccco1)Nc1nnc(-c2ccco2)s1	-19	-26	7	-2	0	-35
CCn1nc(C)cc1C(=O)N1CCCC(CCC(=O)NCc2ccccc2F)C1 (stereo unspecified)	10	-20	45	0	-12	-2
O=C(O)/C(=C\c1ccc(Cl)c([N+](=O)[O-])c1)c1ccc(S(=O)(=O)N2CCCCC2)s1	-12	-38	56*	-1	-2	-6
CCOC(=O)c1cnc(SC)nc1N	109*	2	3	0	-4	-10
C=CCOc1ccc(CNc2nccs2)cc1OCC	-22	1	15	2	-12	-20
Cc1cc(C)c2nc(-c3ccccn3)cc(C(=O)Nc3ccc(S(=O)(=O)Nc4cc(C)on4)cc3)c2c1	-34	-16	36	-1	-2	-3
COc1ccc(N2C(=O)C3CCCN3C2=O)cc1 (stereo unspecified)	-7	7	102*	-2	-6	-6
CCOC(=O)N1CCC(n2c(SCC(=O)c3ccccc3)nc3ccsc3c2=O)CC1	3	7	-203	0	15	65*
CCN(CC)c1nc(N)nc(N(c2ccccc2)c2ccccc2)n1	-17	9	-4	79*	0	-4
CN(C)c1ccc(N=C/C=C2/N(C)c3ccccc3C2(C)C)cc1	-55	32	64*	-11	-20	-69
COc1cc(/C=C/C(=O)OCC(=O)Nc2ccc(C)cc2[N+](=O)[O-])ccc1O	10	-22	55*	3	35	-36
OC(c1ccccn1)c1c[nH]c2ccccc12 (stereo unspecified)	35*	11	0	1	16	-37
CCC(C)(C)n1nnnc1C(c1cccnc1)N1CCN(c2cccc(C(F)(F)F)c2)CC1 (stereo unspecified)	-9	-25	-11	0	-6	-7
CN(C1=C(NC(=O)c2ccc(Cl)cc2)C(=O)c2ccccc2C1=O)c1ccccc1	9	16	19	-6	-1	-54
CCN(CC)S(=O)(=O)c1ccc(C(=O)NNc2nc(-c3ccccc3)c3cc(Br)ccc3n2)cc1	-8	-61	-17	0	7	-36
O=C(O)/C(=C\c1cccc([N+](=O)[O-])c1)c1ccc(S(=O)(=O)N2CCCCC2)s1	-2	32	44	.	11	4
COc1ccc(C)c2sc(=NC(=O)c3ccccc3)n(C)c12	45*	-31	-5	0	2	0
Cc1cccc2cc(-c3ccccc3)c(-c3ccccc3)c[n+]12	49*	-10	15	-2	-11	-44
O=C(Nc1ccccc1)c1ccc2ccccc2n1	-7	28	5	-1	80*	-4
